From PubChem BioAssay (EPA / NIEHS)
Values joined by “and” are separate entries in the source; they are usually repeats but may differ in a detail not shown here. Equal values may be shown once. Records with an inconclusive call do not appear. Where a structure was tested more than once in an assay, its records may differ in their call. Active and inactive are the calls of the source. The calls were made as follows: active = hit-call score of the fitted dose curve at least 0.9, where 1 is the maximum; inconclusive = response in the unintended direction; inactive = score below 0.9.

read-out: xenobiotic metabolism (CYP1A2), CYP1A2 (gene 1544); experiment: CLD_CYP1A2_6hr: CellzDirect (CLD) Gene Expression Assay for xenobiotic metabolism (CYP1A2) at 6 hours (AID 2283663);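 as to AC50: potency is for induction meaning a rise in mRNA above DMSO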
Experimental: CLD_6hr is a cell-based, multiplexed-readout assay that uses hepatocyte, a human liver primary cell, with measurements taken at 6 hours after chemical dosing in a 96-well plate.CLD_CYP1A2_6hr is one of 16 assay component(s) measured or calculated from the CLD_6hr assay. It is designed to make measurements of mRNA induction, a form of inducible reporter, as detected with chemiluminescence signals by Quantitative Nuclease Protection Assay (qNPA) technology.Data from the assay component CLD_CYP1A2_6hr was analyzed at the endpoint, CLD_CYP1A2_6hr, in the positive analysis fitting direction relative to DMSO as the negative control and baseline of activity. Using a type of inducible reporter, gain-of-signal activity can be used to understand changes in the reporter gene as they relate to the gene CYP1A2. Furthermore, this assay endpoint can be referred to as a primary readout. To generalize the intended target to other relatable targets, this assay endpoint is annotated to the cyp intended target family, where subfamily is xenobiotic metabolism.
Human hepatocyte cultures were treated daily for two consecutive days with fresh dosing solutions containing appropriate concentrations of the 320 ToxCast chemicals (chemical identities were blinded to CellzDirect and other ToxCast collaborators), vehicle control (0.2% DMSO), and positive control inducers as summarized in Table 1. Due to the large number of treatment groups and chemicals examined, the ToxCast chemicals were divided into two groups (spanning two independent cultures of hepatocytes from separate donor preparations (Hu778: ToxCast plates 1 and 2; Hu776: ToxCast plates 3 and 4). Each preparation of human hepatocyte cultures was treated with respective vehicle control, medium only control, set of six positive controls/reference chemicals for the five hepatic receptor pathways, and a subset of eight of the ToxCast chemicals (indoxacarb, pyrithiobac-sodium, norflurazon, cyhalofop-butyl, methomyl, thiram, acetochlor, and propiconazole). These replicate data, coupled with internal replicates designed within the blinded ToxCast chemical library, provided additional data to evaluate interindividual differences between hepatocyte preparations and their potential impact on chemical profiles.Cell morphology and integrity were evaluated using phase-contrast microscopy as an indicator of hepatocyte cell health (Tyson & Green, 1987). Cultures for each treatment group (i.e., media, vehicle [0.2% DMSO], positive control inducers [multiple concentrations], and the ToxCast chemicals [multiple concentrations]) were observed and cell morphology was assessed relative to vehicle control cultures at each harvest time point (0, 6, 24, or 48 h). […] Images were evaluated at the conclusion of the study to assess changes in cell integrity and account for the effects of chemical exposure on uncharacteristic changes in concentration-dependent gene expression profiles. The results from these determinations of apparent cytotoxicity were annotated (yes/no) alongside the corresponding qNPA data for reference.At the conclusion of each treatment period, hepatocyte cultures (96-well) were washed with 1 volume of HBSS, lysed by addition of 25 ul ArrayPlate lysis buffer (HTG, Tucson, AZ), and 70 ul/well of Denaturation Oil, denatured by incubation at 95C for 10 min, and frozen at approximately -70C until analysis by nuclease protection assay (qNPA) (Roberts et al., 2007). For qNPA analysis, cell lysates were thawed at 50C for approximately 30 min, qNPA probes were added, and samples were incubated at 95C for 10 min to begin the detection process by denaturing the target RNA, dissociating the duplexes and secondary structure hybridization. At the conclusion of the hybridization period, S1 nuclease reagent was added to each sample to digest all nonprotected nucleotides at 50C for 60-90 min. […]

How did the AC50 turn out when `COP(=S)(OC)Oc1nc(Cl)c(Cl)cc1Cl` was run?
Its AC50 is 6.12 µM (active).

For `CC1COC(Cn2cncn2)(c2ccc(Oc3ccc(Cl)cc3)cc2Cl)O1` (stereo not given), which outcome is on record?
The outcome was “inactive”.

For `C#CCOS(=O)OC1CCCCC1Oc1ccc(C(C)(C)C)cc1` (stereo not given), which AC50 is on record?
Its AC50 is 1.9 µM (active).

With `CCCN(CCC)c1c([N+](=O)[O-])cc(S(N)(=O)=O)cc1[N+](=O)[O-]` as the molecule, how does the outcome read?
The outcome was “inactive”.

`CCCCNC(=O)OCC#CI` was tested. Which outcome did it give?
The outcome was “inactive”.

What about the AC50 of the same molecule?
The AC50 was 0.591 µM (active).

With `CC1=C(C(=O)Nc2ccccc2)SCCO1` as the molecule, how does the AC50 read?
The AC50 was 7.64 µM (active).

For `COc1nc(C)nc(NC(=O)NS(=O)(=O)c2ccccc2Cl)n1`, which outcome is on record?
The outcome was “inactive”.

And the AC50?
The AC50 was 0.00149 µM (active).

`CC(C)Oc1cc(-n2nc(C(C)(C)C)oc2=O)c(Cl)cc1Cl` was tested. Which AC50 did it give?
Its AC50 is 2.19 µM (active).

With `CCCCOC(=O)c1ccccc1C(=O)OCCCC` as the molecule, how does the AC50 read?
Its AC50 is 3.87 µM (active).

And the outcome?
Its outcome is “inactive”.

`COc1nc(C)nc(NC(=O)NS(=O)(=O)c2ccccc2CCC(F)(F)F)n1` was tested. Which AC50 did it give?
Its AC50 is 2.44 µM (active).

And the outcome?
Its outcome is “inactive”.

Which AC50 does the source give for `COc1ccc(C(c2ccc(OC)cc2)C(Cl)(Cl)Cl)cc1` here?
Its AC50 is 17.3 µM (active).

Which AC50 does the source give for `CCc1nn(C)c(C(=O)NCc2ccc(C(C)(C)C)cc2)c1Cl` here?
The AC50 was 20 µM (active).

How did the AC50 turn out when `COC(=O)C(C)Oc1ccc(Oc2ccc(Cl)cc2Cl)cc1` (stereo not given) was run?
The AC50 was 3.97 µM (active) and 4.91 µM (active).

And the outcome?
The outcome was “inactive”.

How did the AC50 turn out when `CCOC(=O)CC(SP(=S)(OC)OC)C(=O)OCC` (stereo not given) was run?
Its AC50 is 3.97 µM (active).

Which AC50 does the source give for `CCCC1COC(Cn2cncn2)(c2ccc(Cl)cc2Cl)O1` (stereo not given) here?
Its AC50 is 3.01 µM (active).

Which AC50 does the source give for `O=C(O)c1nc(Cl)ccc1Cl` here?
Its AC50 is 6.11 µM (active).

And the outcome?
The outcome was “inactive”.

How did the outcome turn out when `Cc1ccc(-c2c(Cl)nc(C#N)n2S(=O)(=O)N(C)C)cc1` was run?
Its outcome is “inactive”.

For `Fc1ccc(Oc2ccnc3cc(Cl)cc(Cl)c23)cc1`, which AC50 is on record?
Its AC50 is 5.01 µM (active).

How did the outcome turn out when `C=CCC1=C(C)[C@@H](OC(=O)[C@@H]2[C@@H](C=C(C)C)C2(C)C)CC1=O` was run?
The outcome was “inactive”.

With `O=C(O)COc1nc(Cl)c(Cl)cc1Cl` as the molecule, how does the outcome read?
Its outcome is “inactive”.

With `COP(N)(=O)SC` (stereo not given) as the molecule, how does the outcome read?
The outcome was “inactive”.

How did the outcome turn out when `COc1nc(NC(C)C)nc(NC(C)C)n1` was run?
Its outcome is “inactive”.

How did the outcome turn out when `CNC(=O)ON=CC(C)(C)SC` was run?
Its outcome is “inactive”.

`CON(C)C(=O)Nc1ccc(Cl)c(Cl)c1` was tested. Which AC50 did it give?
The AC50 was 0.752 µM (active).

For `COC(=O)c1ccccc1C(=O)OC`, which outcome is on record?
The outcome was “inactive”.

With `CCCCC(CC)COC(=O)c1ccccc1C(=O)OCC(CC)CCCC` (stereo not given) as the molecule, how does the outcome read?
Its outcome is “inactive”.

`CCNc1nc(Cl)nc(NC(C)C)n1` was tested. Which AC50 did it give?
The AC50 was 1.62 µM (active).

For `N#Cc1cc(Br)c(O)c(Br)c1`, which outcome is on record?
Its outcome is “inactive”.

`CCNc1nc(Cl)nc(NCC)n1` was tested. Which outcome did it give?
The outcome was “inactive”.

Which AC50 does the source give for `C=CC1(C)OC(=O)N(c2cc(Cl)cc(Cl)c2)C1=O` (stereo not given) here?
Its AC50 is 0.828 µM (active).

For `Cc1c(F)c(F)c(COC(=O)C2C(/C=C(\Cl)C(F)(F)F)C2(C)C)c(F)c1F` (stereo not given), which outcome is on record?
Its outcome is “inactive”.

Which outcome does the source give for `CCOP(=S)(OCC)SCn1c(=O)oc2cc(Cl)ccc21` here?
Its outcome is “inactive”.

With `O=C(Nc1ccccc1)Nc1ccnc(Cl)c1` as the molecule, how does the AC50 read?
Its AC50 is 8.16 µM (active).

`N#Cc1nn(-c2c(Cl)cc(C(F)(F)F)cc2Cl)c(N)c1S(=O)C(F)(F)F` (stereo not given) was tested. Which outcome did it give?
Its outcome is “inactive”.
